The text below walks through data of PubChem BioAssay (EPA / NIEHS).

Assay [1] can be described thus: ATG_E_Box_CIS: Attagene CIS-FACTORIAL HepG2 Assay for human Enhancer Box (E-box) (AID 2282936). The settings on record: HepG2 E-box cis-reporter transcription, actives raise or lower the signal. A digest of the protocol:
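Endogenous transcription factor activity was sensed in human HepG2 liver cells through transfected cis-promoter reporter units. After 24 h of dosing, total RNA was reverse-transcribed and reporter cDNA resolved by capillary electrophoresis.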

Assay [2] in a line: ATG_M_61_CIS: Attagene CIS-FACTORIAL HepG2 Assay for M61 Transcription Factor (Internal Marker) (AID 2282937). The settings on record: HepG2 Attagene CIS-FACTORIAL M61 internal marker reporter; actives raise or lower the signal. A digest of the protocol:
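Multiplexed reporter mRNA assay, HepG2 human hepatoma cells, 24 h treatment. Signal: FAM-labelled, HpaI-digested RT-PCR fragments by CE. Fit: bidirectional, baseline DMSO.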

Assay [3] is described as follows: ATG_EGR_CIS: Attagene CIS-FACTORIAL HepG2 Assay for human Early Growth Response 1 (EGR1) (AID 2282938). The settings on record: HepG2 Attagene CIS-FACTORIAL EGR reporter mRNA; actives raise or lower the signal. A digest of the protocol: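 Multiplexed cis-reporter system in human hepatoma HepG2 cells, transiently transfected. Cells are dosed for 24 h; reporter transcripts are amplified, fluorescently tagged and sized by capillary electrophoresis, with DMSO as negative control.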

Assay [4] can be described thus: ATG_M_19_CIS: Attagene CIS-FACTORIAL HepG2 Assay for M19 Transcription Factor (Internal Marker) (AID 2282939). The settings on record: HepG2 Attagene CIS-FACTORIAL M19 internal marker reporter; actives raise or lower the signal. A digest of the protocol: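 Transfect HepG2 with MRTU reporter library → dose chemical, 24 h → isolate total RNA, reverse-transcribe with oligo(dT) → PCR, 6-FAM label, HpaI cut (2 h, 37 C) → capillary electrophoresis. Bidirectional fit vs DMSO.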

Assay [5] can be described thus: ATG_ERE_CIS: Attagene CIS-FACTORIAL HepG2 Assay for Estrogen Response Element (ERE) (AID 2282940). The settings on record: HepG2 ERE cis-reporter, Attagene RNA transcript; actives raise or lower the signal. A digest of the protocol:
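Transient MRTU transfection of human HepG2; cis-element promoters; 24 h dosing; total RNA → RT (oligo dT) → PCR → 6-FAM primer extension → HpaI digest → CE fluorescence. Bidirectional fit, DMSO baseline.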

Assay [6] can be described thus: ATG_Ets_CIS: Attagene CIS-FACTORIAL HepG2 Assay for human Erythroblast Transformation Specific (ETS) (AID 2282941). The settings on record: HepG2 ETS cis-reporter transcription, actives raise or lower the signal. A digest of the protocol:
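Multiplexed reporter transcript profiling: HepG2, 24 h treatment, total RNA to cDNA, PCR, 6-FAM labelling, HpaI cut, capillary electrophoresis. Gain- or loss-of-signal fitted against DMSO.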

Assay [7] addresses Hepatocyte nuclear factor 3-beta (Homo sapiens) (UniProt Q9Y261). Briefly: ATG_FoxA2_CIS: Attagene CIS-FACTORIAL HepG2 Assay for human Forkhead box A2 (FOXA2) (AID 2282942). The settings on record: HepG2 cis-reporter transcription factor activity, 24 h; actives raise or lower the signal. A digest of the protocol: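 Multiplexed cis-element reporter assay in transiently transfected HepG2. Twenty-four hours post-dosing, RNA was reverse-transcribed, amplified, FAM-labelled, HpaI-digested and separated by CE. Activity gain or loss relative to DMSO.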

Assay [8] is described as follows: ATG_FoxO_CIS: Attagene CIS-FACTORIAL HepG2 Assay for human Forkhead box O (FoxO) (AID 2282943). The settings on record: HepG2 Attagene cis-reporter, FoxO element, mRNA; actives raise or lower the signal. A digest of the protocol: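 24 h chemical exposure, HepG2 with transient cis-MRTU transfection. RNA extraction, oligo(dT) RT, reporter-specific PCR, primer-extension labelling, HpaI digestion, CE fragment analysis; bidirectional fit, DMSO baseline.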

The nature of assay [9]: ATG_GATA_CIS: Attagene CIS-FACTORIAL HepG2 Assay for human GATA Binding Protein (AID 2282944). The settings on record: HepG2 GATA cis-element reporter, Attagene multiplex mRNA; actives raise or lower the signal. A digest of the protocol: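 Transient MRTU transfection, HepG2, 24 h compound exposure. Total RNA → oligo(dT) RT → PCR → 6-FAM primer extension → HpaI cut → CE. Bidirectional fit vs DMSO.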

Assay [10] can be described thus: ATG_GLI_CIS: Attagene CIS-FACTORIAL HepG2 Assay for human Zinc Finger Protein GLI1 (AID 2282945). The settings on record: HepG2, Attagene cis-factorial reporter mRNA, GLI element; actives raise or lower the signal. A digest of the protocol: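 HepG2 cells transiently transfected with cis-promoter multiplexed reporter units report endogenous transcription factor activity. After 24 h chemical exposure, reporter mRNA was quantified by RT-PCR, 6-FAM labelling, HpaI digestion and capillary electrophoresis, with bidirectional fitting against DMSO.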

Assay [11] can be described thus: ATG_GRE_CIS: Attagene CIS-FACTORIAL HepG2 Assay for human Glucocorticoid Response Elements (GRE) (AID 2282947). The settings on record: HepG2 GRE cis-reporter, Attagene multiplex mRNA; actives raise or lower the signal. A digest of the protocol: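 Cells (HepG2) bearing transfected cis-promoter reporter transcription units were treated with chemical for 24 hours. Reporter mRNA was measured via RT-PCR with capillary electrophoresis, and activity was fitted in both directions relative to DMSO.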

A short description of assay [12]: ATG_ISRE_CIS: Attagene CIS-FACTORIAL HepG2 Assay for human Interferon Regulatory Factor 1 (IRF1) binding to an Interferon-Stimulated Response Element (ISRE) (AID 2282948). The settings on record: HepG2 ISRE cis-reporter (Attagene), mRNA transcription readout; actives raise or lower the signal. A digest of the protocol:
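Signal reflects induction or loss of ISRE-linked reporter mRNA in transiently transfected HepG2 cells after a 24 h treatment, detected by fluorescent RT-PCR fragments on capillary electrophoresis and normalised to DMSO.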

A short description of assay [13]: ATG_M_32_CIS: Attagene CIS-FACTORIAL HepG2 Assay for M32 Transcription Factor (Internal Marker) (AID 2282949).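 Further: background control marker of the multiplexed CIS panel rather than a real target.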 The settings on record: HepG2 Attagene cis-factorial M32 reporter, mRNA; actives raise or lower the signal. A digest of the protocol: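 HepG2 human liver cells transiently transfected with cis-promoter-driven multiple reporter transcription units, dosed 24 h. Reporter mRNA quantified by RT-PCR, FAM-labelled primer extension, HpaI digest and capillary electrophoresis; bidirectional fit versus DMSO baseline.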

In assay [14] the target is Hypoxia-inducible factor 1-alpha (Homo sapiens) (UniProt Q16665). Briefly: ATG_HIF1a_CIS: Attagene CIS-FACTORIAL HepG2 Assay for human Hypoxia Inducible Factor 1 (HIF1A) (AID 2282951). The settings on record: HepG2 Attagene cis-factorial HIF1a reporter transcription; actives raise or lower the signal. A digest of the protocol: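 Cis-element reporter constructs were transiently transfected into HepG2 cells, which were treated for 24 h; reporter RNA was reverse-transcribed, amplified, labelled and resolved by capillary electrophoresis.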
Chain of Hypoxia-inducible factor 1-alpha (Homo sapiens) (Q16665 whole entry, looked up): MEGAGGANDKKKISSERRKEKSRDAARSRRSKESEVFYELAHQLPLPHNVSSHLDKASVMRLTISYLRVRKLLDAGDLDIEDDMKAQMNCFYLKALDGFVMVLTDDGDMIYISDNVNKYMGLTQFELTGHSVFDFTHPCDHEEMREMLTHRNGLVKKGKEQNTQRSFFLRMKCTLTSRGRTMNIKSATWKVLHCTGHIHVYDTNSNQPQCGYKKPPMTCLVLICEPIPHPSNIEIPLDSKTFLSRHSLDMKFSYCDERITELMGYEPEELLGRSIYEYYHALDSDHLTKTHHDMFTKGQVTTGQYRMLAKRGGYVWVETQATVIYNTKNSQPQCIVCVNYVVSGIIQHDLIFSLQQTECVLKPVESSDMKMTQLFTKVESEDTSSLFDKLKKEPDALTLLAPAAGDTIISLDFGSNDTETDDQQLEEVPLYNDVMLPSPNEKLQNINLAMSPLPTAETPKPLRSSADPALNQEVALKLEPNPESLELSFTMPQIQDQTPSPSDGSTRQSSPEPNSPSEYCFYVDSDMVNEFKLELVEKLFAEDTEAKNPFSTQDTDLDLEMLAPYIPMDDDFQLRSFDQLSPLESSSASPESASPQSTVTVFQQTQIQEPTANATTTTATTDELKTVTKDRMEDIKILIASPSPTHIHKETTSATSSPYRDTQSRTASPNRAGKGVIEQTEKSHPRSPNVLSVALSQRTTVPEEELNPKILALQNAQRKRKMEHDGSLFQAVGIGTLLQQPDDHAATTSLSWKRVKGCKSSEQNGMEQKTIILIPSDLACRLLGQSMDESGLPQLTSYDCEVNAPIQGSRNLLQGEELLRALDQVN

For assay [15], the target named is Hepatocyte nuclear factor 6 (Homo sapiens) (UniProt Q9UBC0). Briefly: ATG_HNF6_CIS: Attagene CIS-FACTORIAL HepG2 Assay for human Hepatocyte Nuclear Factor 6 (HNF6) (AID 2282952). The settings on record: HepG2 Attagene cis-factorial HNF6 reporter transcription; actives raise or lower the signal. A digest of the protocol:
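First, HepG2 cells were transfected with the multiplexed cis reporter library and dosed with chemical for 24 h. Next, RNA was reverse-transcribed, PCR-amplified and fluorescently labelled. Finally, HpaI-digested fragments were read by capillary electrophoresis.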

The target in assay [16] is Heat shock factor protein 1 (Homo sapiens) (UniProt Q00613). Briefly: ATG_HSE_CIS: Attagene CIS-FACTORIAL HepG2 Assay for human Heat Shock Transcription Factor 1 (HSE) (AID 2282953). The settings on record: HepG2 HSE cis-reporter, Attagene RNA transcription; actives raise or lower the signal. A digest of the protocol: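 HepG2, transient MRTU transfection, cis-promoter reporters (endogenous TF activity). 24 h compound. RNA → oligo(dT) RT → PCR → 6-FAM primer extension → HpaI cut → CE. Bidirectional fit vs DMSO.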
Chain of Heat shock factor protein 1 (Homo sapiens) (Q00613 whole entry, looked up): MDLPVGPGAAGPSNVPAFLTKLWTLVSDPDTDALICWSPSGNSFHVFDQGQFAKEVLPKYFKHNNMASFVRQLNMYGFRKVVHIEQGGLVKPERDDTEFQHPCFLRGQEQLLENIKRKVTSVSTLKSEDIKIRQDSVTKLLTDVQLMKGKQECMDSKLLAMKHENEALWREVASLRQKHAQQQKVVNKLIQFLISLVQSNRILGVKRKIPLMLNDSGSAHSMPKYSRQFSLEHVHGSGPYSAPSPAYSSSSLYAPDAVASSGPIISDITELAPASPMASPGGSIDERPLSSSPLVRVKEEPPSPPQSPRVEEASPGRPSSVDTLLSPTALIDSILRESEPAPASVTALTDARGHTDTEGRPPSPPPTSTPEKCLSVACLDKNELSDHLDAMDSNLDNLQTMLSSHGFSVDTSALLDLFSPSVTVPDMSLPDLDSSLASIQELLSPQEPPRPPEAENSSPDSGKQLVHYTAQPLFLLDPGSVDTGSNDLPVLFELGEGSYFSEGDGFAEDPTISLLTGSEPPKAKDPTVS

Assay [17] is described as follows: ATG_MRE_CIS: Attagene CIS-FACTORIAL HepG2 Assay for human Metal Responsive Element (MRE) (AID 2282954). The settings on record: HepG2 MRE cis-reporter transcription, Attagene multiplex; actives raise or lower the signal. A digest of the protocol: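 Cells were transfected with cis-promoter reporter transcription units, then dosed for 24 h. RNA was reverse-transcribed, amplified, fluorescently labelled and resolved by capillary electrophoresis, and activity was fitted in both directions relative to DMSO.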

The nature of assay [18]: ATG_M_06_CIS: Attagene CIS-FACTORIAL HepG2 Assay for M06 Transcription Factor (Internal Marker) (AID 2282950). The settings on record: HepG2 Attagene CIS-FACTORIAL M06 internal marker reporter; actives raise or lower the signal. A digest of the protocol:
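Read-out is fluorescence of labelled reporter cDNA fragments resolved by capillary electrophoresis after RT-PCR. Cells: HepG2 carrying transfected cis-promoter reporter units, treated 24 h. Gain or loss of signal fitted relative to DMSO.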

Assay [19] is described as follows: ATG_PBREM_CIS: Attagene CIS-FACTORIAL HepG2 Assay for human Phenobarbital-responsive Enhancer Module (PBREM) (AID 2282955). The settings on record: HepG2 PBREM cis-reporter, Attagene multiplexed transcription; actives raise or lower the signal. A digest of the protocol: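 Multiplexed cis-reporter readout in human hepatoma HepG2 cells; PBREM-regulated transcript quantified after 24 h exposure by fluorescent RT-PCR fragment analysis. Signal changes up or down fitted relative to DMSO.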

The source made the active and inactive calls. How the source made its calls: active means hit-call score of the fitted dose curve at least 0.9, where 1 is the maximum; inactive means score below 0.9.

Chain of Hepatocyte nuclear factor 3-beta (Homo sapiens) (Q9Y261 whole entry, looked up): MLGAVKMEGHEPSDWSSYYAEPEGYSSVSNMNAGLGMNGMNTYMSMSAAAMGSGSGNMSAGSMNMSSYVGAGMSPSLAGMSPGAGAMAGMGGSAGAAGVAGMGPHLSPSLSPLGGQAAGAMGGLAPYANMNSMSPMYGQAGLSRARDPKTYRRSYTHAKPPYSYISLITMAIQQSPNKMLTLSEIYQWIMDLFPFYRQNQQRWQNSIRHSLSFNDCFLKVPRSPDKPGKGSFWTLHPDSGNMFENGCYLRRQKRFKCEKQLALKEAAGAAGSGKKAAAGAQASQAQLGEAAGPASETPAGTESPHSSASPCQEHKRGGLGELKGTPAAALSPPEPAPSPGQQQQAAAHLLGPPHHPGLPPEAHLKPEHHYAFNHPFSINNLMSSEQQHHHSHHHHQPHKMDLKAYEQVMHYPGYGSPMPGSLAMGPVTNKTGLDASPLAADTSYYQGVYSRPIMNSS
Chain of Hepatocyte nuclear factor 6 (Homo sapiens) (Q9UBC0 whole entry, looked up, the tested form may be a part): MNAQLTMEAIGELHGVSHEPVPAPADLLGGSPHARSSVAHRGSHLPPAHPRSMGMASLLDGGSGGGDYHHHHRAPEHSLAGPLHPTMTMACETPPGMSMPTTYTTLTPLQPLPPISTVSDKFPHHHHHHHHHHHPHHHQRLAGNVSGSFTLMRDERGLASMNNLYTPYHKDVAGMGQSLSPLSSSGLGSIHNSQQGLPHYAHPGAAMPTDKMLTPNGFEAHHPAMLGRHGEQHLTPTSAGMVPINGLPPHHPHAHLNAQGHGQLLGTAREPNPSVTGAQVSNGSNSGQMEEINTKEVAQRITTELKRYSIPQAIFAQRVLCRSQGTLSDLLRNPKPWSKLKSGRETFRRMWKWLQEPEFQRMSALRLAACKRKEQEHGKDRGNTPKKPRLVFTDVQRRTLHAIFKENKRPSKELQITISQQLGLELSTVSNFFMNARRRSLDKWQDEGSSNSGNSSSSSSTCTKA

As usually defined, the AC50 is the concentration giving half of the maximal activity seen. Consider `O=C(O)CCCCCCCCCC(=O)O`, for which the result in assay [1], in assay [2], in assay [3], in [4], in assay [6] and in [7] was inactive. The outcome in [8], in assay [9], in assay [10], in assay [11], in assay [12] and in [13] was inactive. Besides, the compound was classed as inactive in [14], in assay [15], in [16] and in assay [17]. In assay [5], the AC50 is 22 µM (active).
Take `O=c1c2ccccc2oc2ccccc12`: the result in [1], in assay [2], in [3], in [4], in assay [6] and in [7] was inactive. Also, the result in assay [8], in assay [9], in assay [10], in assay [11], in assay [12] and in assay [13] was inactive. For the same compound, the result in assay [18], in assay [14], in assay [15], in assay [17] and in [19] was inactive. Besides, the AC50 in assay [5] was 26.4 µM (active).
Regarding `C=C(C)[C@@H]1CCC2=CCC[C@@H](C)[C@]2(C)C1`, the outcome in assay [1], in assay [2], in assay [3], in assay [4], in [6] and in assay [7] was inactive. The outcome in [8], in [9], in assay [10], in assay [11], in assay [12] and in [13] was inactive. For the same compound, the outcome in [18], in assay [14], in assay [15], in [16] and in assay [19] was inactive. The AC50 was 57.2 µM (active) in assay [5] and 155 µM (active) in assay [17].
On to `Cc1ccc(C(C)c2ccc(C)c(C)c2)cc1C`, for which the outcome in assay [1], in [2], in [3], in assay [4], in [5] and in assay [6] was inactive. In addition, the compound was called inactive in assay [7], in assay [8], in assay [9], in [12], in assay [13] and in assay [18]. Further, the call in assay [15] and in assay [19] was inactive. Further, the AC50 was 146 µM (active) in [10]; 24.8 µM (active) in assay [11]; 26.1 µM (active) in [14]; 100 µM (active) in [16]; 181 µM (active) in assay [17].
As to `COC(=O)c1cc(Cl)ccc1[N+](=O)[O-]`, the outcome in assay [1], in assay [2], in assay [3], in assay [4], in [5] and in assay [6] was inactive. Moreover, the call in assay [7], in [8], in [9], in assay [10], in assay [11] and in [12] was inactive. In addition, the compound was called inactive in [13], in assay [18], in [14], in [15], in assay [16] and in assay [17]. Also, the result in [19] was inactive.
Consider `CCCCCCCCCCCSCC(=O)O`, for which the AC50 in assay [1] was 100 µM (active); in assay [3], 82.6 µM (active); in assay [12], 74.1 µM (active); in assay [14], 124 µM (active); in assay [15], 100 µM (active); in [16] it was 159 µM (active). Also, the half-maximal activity concentration (AC50) in [17] was 106 µM (active). Moreover, the call in assay [2], in assay [4], in assay [5], in assay [6], in assay [7] and in [8] was inactive. In addition, the result in [9], in [10], in [11], in [13], in [18] and in assay [19] was inactive.
As to `CCCCCC(C)O` (stereo not given), the result in assay [1], in assay [2], in [3], in assay [4], in assay [5] and in assay [6] was inactive. In addition, the result in assay [7], in [8], in assay [9], in assay [10], in assay [11] and in [12] was inactive. For the same compound, the call in assay [13], in assay [18], in assay [14], in [15], in [16] and in assay [17] was inactive. Besides, the result in assay [19] was inactive.
